Compound activity (PubChem)
Compounds with a hit are over-represented: about 7.3% of the library has one in this group of screens.
NIH3T3 tox – kills NIH 3T3 cells; AID 1345082; 94,000 compounds, 4.3% hits; NIH 3T3 viability, CellTiter-Glo ATP luminescence, 48-72 h; Potency, µM (top dose mostly 96.7 µM), usual class: inhibitors; also: nearly all actives have a fitted effect of over 55% in size
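ATP-dependent luminescence (CellTiter-Glo) served as the viability signal for NIH 3T3 cells treated with compound for 48 or 72 hr at 37 °C.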
Luciferase inh – inhibitors of firefly (Photinus pyralis) luciferase | P08659 | purified P. pyralis luciferase, luminescence, biochemical | Potency, µM (titrated, usually from 115 µM), hits mostly inhibitors | 76,000 compounds, 2.5% hits | AID 1347043; also: nearly all actives have a fitted effect of over 65% in size
Target sequence (P08659 whole entry, looked up): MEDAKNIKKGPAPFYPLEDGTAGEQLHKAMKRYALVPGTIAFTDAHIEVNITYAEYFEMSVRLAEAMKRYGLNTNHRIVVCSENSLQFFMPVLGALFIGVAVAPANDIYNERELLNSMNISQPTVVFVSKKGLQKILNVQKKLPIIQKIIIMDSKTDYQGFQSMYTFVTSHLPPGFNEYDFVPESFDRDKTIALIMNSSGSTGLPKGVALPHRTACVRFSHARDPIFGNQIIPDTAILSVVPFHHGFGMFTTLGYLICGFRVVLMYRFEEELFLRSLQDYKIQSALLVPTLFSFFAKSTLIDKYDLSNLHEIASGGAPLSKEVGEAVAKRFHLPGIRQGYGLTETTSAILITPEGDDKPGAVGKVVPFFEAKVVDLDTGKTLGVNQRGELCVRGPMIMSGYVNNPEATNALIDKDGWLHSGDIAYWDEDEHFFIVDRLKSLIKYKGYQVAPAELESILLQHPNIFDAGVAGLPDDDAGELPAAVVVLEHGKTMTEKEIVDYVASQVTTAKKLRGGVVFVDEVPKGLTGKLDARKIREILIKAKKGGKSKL
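Luminescence read by CCD imaging after purified firefly luciferase (10nM final) was added to substrate buffer holding 10uM D-luciferin and 10uM ATP, pH 7.5, pre-dosed with compound.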
SNCA expr inh – SNCA gene expression inhibition | HEK-293 SNCA-luciferase knock-in, luminescence, 24 h | AID 1671194 | 140,000 compounds, 0.17% hits | Potency, µM (series often up to 57.2 µM), hits mostly inhibitors; also: nearly all actives have a fitted effect of over 45% in size
HEK293 tox – cytotoxic compounds in HEK 293 cells. AID 1345083. 94,000 compounds, 6.6% hits. Potency, µM (titrated, usually from 115 µM), usual class: inhibitors. HEK 293 viability, ATP luminescence (CellTiter-Glo), 48-72 h; also: nearly all actives have a fitted effect of over 60% in size
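Cells seeded first (HEK 293, 250 cells/well), then compound added by pintool. Incubation ran 48 or 72 hr at 37 degree Celsius. CellTiter-Glo was added and luminescence imaged after 10 min at room temperature.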
IP6K1 inhibitor – IP6K1 kinase inhibition. Q92551. IP6K1 kinase, ADP-Glo luminescence, 2 h; stronger effect = lower value. activity change, % (series mostly up to about 58 µM). 140,000 compounds, 0.81% hits. AID 1645851; in the data active = activity change below about -25%
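ADP-Glo luminescence measures ADP made by human IP6K1 during a 2 h RT reaction with ATP/IP6 (mix at 1.3 mM/130 uM); top library doses 57.5 and 19.1 uM final.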
HEK293 viab – counter-screen for SNCA expression inhibitors: cell viability | Potency, µM (titrated, usually from 57.1 µM), most hits filed as cytotoxic | 150,000 compounds, 0.12% hits | AID 1671193 | HEK-293-SNCA-luc viability, GF-AFC fluorescence, 24 h; also: nearly all actives have a fitted effect of over 30% in size
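Cytotoxicity counterscreen: after 24 h compound treatment of genome-edited SNCA-luciferase HEK-293 cells, live-cell protease substrate GF-AFC read by fluorescence after 30 min; activity scaled between DMSO (0%) and medium-only (-100%), curves Hill-fitted.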
Numbers stand for hits; n = inactive; u = inconclusive; x = no result shown; ! = not confirmed by another sample; [ ] = dose if it differs, or a comment. Unless noted, calls follow the shape of the dose curve; as a rule, active = well fitted curve in the direction sought with a large enough effect; inconclusive = small, poorly fitted or top-dose-only effect, or another doubt; inactive = no such curve, though single readings can be large; an effect the other way counts as inactive or inconclusive.

SMILES | NIH3T3 tox | Luciferase inh | SNCA expr inh | HEK293 tox | IP6K1 inhibitor | HEK293 viab
O=C(Nc1ccc(Cl)cc1)c1nc2c(o1)CCN(Cc1ccc3cn[nH]c3c1)CC2 | u | n | n | 44.7µM | n | u
Cc1cc(=O)n(CC(=O)NCc2ccccc2Br)c(N2CCc3ccccc3C2)n1 | u | n | n | 40µM | n | n
Cc1ccc(Nc2ccnc(N3CCCN(C(=O)C4CCCC4)C3)n2)cc1 | u | x | n | 13µM | n | n[12.5 µM]
COc1cccc(CN2CCCCCCNC(=O)[C@@H]3C[C@@H](C(=O)N4CCc5ccccc5C4)C[C@@H]32)c1 | u | n | n | u | n | n
CC(C)c1cccc(NC(=O)CN2C(=O)NC(c3ccccc3Cl)C3=C2COC3=O)c1 (centres undefined) | u | u | u | 40µM | n | n
Cc1ccccc1C(=O)N1CCC(N2C(=O)c3c(c(C)nn3-c3ccccc3)C2C(C)C)CC1 (centres undefined) | u | x | x | 40µM | n | x
Cc1cccc(-n2nc(-c3c(C)nc4scc(CC(=O)N5CCCCC5)n4c3=O)cc2C)c1C | n | n | n | n | n | n
COc1ccccc1-c1cc2[nH]ccc2c(C(=O)NCc2c(C)cc(C)[nH]c2=O)n1 | u | n | n | u | n | n
COc1ccc(CNC(=O)C[C@@H]2CCNC[C@@H]2Cc2cc(CSc3ccccc3)on2)cc1 | u | n | n | 50µM | n | n
COc1ccccc1Nc1ccnc(N2CCC(NC(=O)c3ccc(Cl)cc3)CC2)n1 | 31.6µM | x | n | 35.5µM | n | n
COc1ccccc1CN1C[C@@H](C(=O)O)C[C@H](C(=O)NCc2ccccn2)C1 | n | n | n | n | n | n
O=C(Nc1ccccc1)c1nc2c(o1)CCN(Cc1cccs1)CC2 | u | u | 11.2µM | u | n | n
O=C(NCC1CC1)c1nc2c(o1)CCN(Cc1ccc(F)cc1F)CC2 | u | n | n | u | n | n
COCCNC(=O)C1(C)CCc2cnc(Nc3cccc(OC)c3)nc21 (centres undefined) | u | n | n | u | n | n
CN1C[C@@H](NC(=O)CC(C)(C)C)C[C@H]1c1nc(-c2ccc3c(c2)OCO3)no1 | u | n | n | u | n | u
Cc1ccc(C(=O)NC2CCN(c3cc(-c4cccs4)[nH]n3)C2)c(C)c1 (centres undefined) | n | n | n | n | n | n
COc1cccc(-c2cc3c(=O)n(CCNC(=O)c4cc(F)cc(F)c4)ccn3n2)c1 | u | n | n | u | n | n
COc1ccc2nc(C[C@@H]3C[C@@H](C(C)C)[C@H](CNC(=O)CCC(=O)O)C=C3C)[nH]c2c1 | n | n | n | n | n | n
COc1cccc(NC(=O)c2cnc3c(c2)N(C(=O)Cc2ccccc2OC)CCC3)c1 | n | u | n | 100µM | n | n
CCNC(=O)N1CCC(Oc2ccc(-c3noc(-c4ccccc4)n3)cc2)C1 (centres undefined) | u | x | u | 17.8µM | n | n
O=C(COc1ccccc1)N1CCOc2ccc(CN3CCc4ccccc4C3)cc2C1 | u | n | u | 32µM | n | n
COC(=O)CNC(=O)c1cc(-c2ccc(Cl)nc2)nc2c1cnn2C | 32µM | x | n | n | n | n
C[C@H]1[C@@H]2[C@H]3OC(=O)[C@@H](C)[C@@H]3CC[C@@]2(C)CC[C@@H]1NC(=O)c1ccncc1 | n | n | n | n | n | n
COc1ccc(CCC(=O)N2c3ccccc3CC2c2nc(C3CC3)no2)cc1 (centres undefined) | u | n | n | u | n | n
COc1ccc(-c2cc(CNC(=O)c3cn(CCN)nn3)no2)cc1 | u | n | n | u | n | n
SMILES | NIH3T3 tox | Luciferase inh | SNCA expr inh | HEK293 tox | IP6K1 inhibitor | HEK293 viab
COC(=O)CNC(=O)c1nc2cccnc2n(-c2ccccc2OC)c1=O | n | x | n | n | n | n
CS(=O)(=O)N1CCC2(CC1)CC(c1ccccc1)C(=O)N(C1CC1)C2 (centres undefined) | n | n | n | n | n | n
CCCCn1c(=O)c(C(=O)NCCc2ccc(Cl)cc2)nc2cccnc21 | u | x | n | u | n | n
Cn1ncc2c(C(=O)NCc3ccccc3Cl)cc(-c3ccc(F)cc3)nc21 | n | x | n | u | n | n
O=[S+]([O-])(NCC1CN(Cc2ccc3c(c2)CCO3)CC12CN(c1ccccc1)C2)c1ccccc1 (centres undefined) | u | n | n | u | n | n
CN1C(=O)CCC2(CNC(=O)c3ccnn3C)CCC=C12 (centres undefined) | n | n | n | n | n | n
O=C(Nc1ccc2c(N3CCCC3)ncnc2c1)c1ccc(Br)cc1 | u | u | u | u | n | u
CO[C@H]1C(=O)N(C(C)C)[C@H]1C1CCN(C(=O)c2cc(C)n(C)n2)CC1 | n | x | n | n | n | n
NC(=O)C(=O)O | x | x | n | x | x | n
CC(C)(C)CC(=O)Nc1ccc([C@@H](O)[C@H]2COCC(=O)N2CCCc2ccccc2)cc1 | n | n | n | n | n | n
COc1ccc(CN2Cc3[nH]nc(-c4cccc(NC(C)=O)c4)c3CC2=O)cc1 | u | n | n | u | n | n
COCC(=O)N[C@H]1C[C@@H](Cc2cc(CN(C)Cc3ccccc3)on2)C1(C)C | u | n | n | u | n | n
Cc1ccc(Nc2ccnc(N3CCN(C(=O)C4CC4)CC3)n2)cc1 | 32µM | x | n | 71µM | n | n
COc1ccc(CN2CC(CN[S+](=O)([O-])c3ccccc3)C3(C2)CN(c2ccccc2)C3)cc1O (centres undefined) | 22µM | n | u | u | n | n
COc1ccc(-c2cnc(Nc3ccc(CN4CCN(C)CC4)cc3)c3c2CCO3)cn1 | 28µM | u | n | u | n | u
CCOc1cc(C(=O)NC2CCN(c3cc(-c4cccs4)[nH]n3)C2)cc(OCC)c1OCC (centres undefined) | u | n | u | 44.7µM | n | u
Cc1noc(C)c1-c1cc2cc(CN(C)C)oc2c(N2CCN(Cc3ccccc3)CC2)n1 | 35.5µM | n | n | 50.1µM | n | n
CC1Oc2ccc(NC(=O)c3ccc([N+](=O)[O-])cc3)cc2CN(Cc2ccccc2F)C1=O (centres undefined) | u | n | n | 31.6µM | n | n
O=C(NCc1ccccn1)c1ccc2nnc(-c3cc(C(F)(F)F)cc(C(F)(F)F)c3)n2c1 | n | x | n | u | n | n
O=C(NCc1ccccc1F)c1ccc2c(c1)CN(C1CCSCC1)CCO2 | n | n | n | u | n | n
Cc1ccc(C2NC(=O)N(CC(=O)Nc3ccc4c(c3)OCCO4)C3=C2C(=O)OC3)cc1 (centres undefined) | n | n | n | u | n | n
Cc1ccc(CNC(=O)N2CC(Oc3cccc(-c4nc(C)no4)c3)C2)cc1 | u | n | n | 44.7µM | n | n
